Hits are enriched below; roughly 2.7% of the tested compounds scored in any of these assays.
ATXN2 expr inh = ATXN2 expression inhibition | HEK-293 ATXN2-luciferase reporter, luminescence, 24 h | Potency, µM (highest dose often 57 µM), for inactives: at the highest dose activity change, negative = inhibition, usual class: inhibitors | 0.72% of 360,000 active | AID 1745845; note: % is set by controls: 0 for no effect and ±100 for the full control effect; nearly all actives have a fitted effect of over 55% in size
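qHTS (up to 57 uM final) was run with 24 h compound exposure of reporter cells at 37 °C. Each well was multiplexed: SteadyGlo luminescence measured ATXN2-luciferase expression after a fluorogenic Gly-Phe-AFC viability readout (25 uM final).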
HepG2 tox = counter-screen for TGF-b inhibitors: cytotoxicity in HepG2 cells; HepG2 CAGA-GFP viability, ATP luminescence, 18 h; Potency, µM (doses to about 46.1 µM), inactives show at the highest dose activity change, negative = cytotoxicity, most hits filed as cytotoxic; 0.76% of 410,000 active; AID 588856
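CellTiter-Glo luminescence gave cytotoxicity after 18 hours at 37 degrees C. The cells were HepG2 CAGA-GFP in 1% FBS DMEM, stimulated with 500 pg/mL TGF-beta after compound addition. %Activity was normalised to no-cell wells (complete cell-killing) and DMSO (no toxicity), and curves were fitted and classified.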
TGFb SMAD3 inh = TGF-b pathway inhibition; 1.2% of 410,000 active; Potency, µM (doses to about 46.1 µM), without a hit: top-dose activity, negative = inhibition, most hits filed as inhibitors; HepG2 CAGA-GFP TGF-b/SMAD3 reporter, GFP fluorescence, 18 h; TGF-beta stimulated, 500 pg/mL final; note: % is set by controls: 0 for no effect and ±100 for the full control effect; nearly all actives have a fitted effect of over 65% in size
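HEPG2 CAGA-GFP cells (1000/well, DMEM with 1% FBS) were pre-incubated 2 h at 37 degrees C, given compound by pin tool, then stimulated with TGF-beta at 500 pg/mL final for 18 h before per-cell GFP fluorescence imaging.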
ALOX12 inh = blocks human arachidonate 12S-lipoxygenase; P18054; 1.1% of 580,000 active; AID 1671190; Potency, µM (series often up to 108 µM), without a hit: at the highest dose activity change, negative = inhibition, most hits filed as inhibitors; purified 12hLO, xylenol orange hydroperoxide absorbance; note: % is set by controls: 0 for no effect and ±100 for the full control effect
Target sequence (P18054 whole entry, looked up): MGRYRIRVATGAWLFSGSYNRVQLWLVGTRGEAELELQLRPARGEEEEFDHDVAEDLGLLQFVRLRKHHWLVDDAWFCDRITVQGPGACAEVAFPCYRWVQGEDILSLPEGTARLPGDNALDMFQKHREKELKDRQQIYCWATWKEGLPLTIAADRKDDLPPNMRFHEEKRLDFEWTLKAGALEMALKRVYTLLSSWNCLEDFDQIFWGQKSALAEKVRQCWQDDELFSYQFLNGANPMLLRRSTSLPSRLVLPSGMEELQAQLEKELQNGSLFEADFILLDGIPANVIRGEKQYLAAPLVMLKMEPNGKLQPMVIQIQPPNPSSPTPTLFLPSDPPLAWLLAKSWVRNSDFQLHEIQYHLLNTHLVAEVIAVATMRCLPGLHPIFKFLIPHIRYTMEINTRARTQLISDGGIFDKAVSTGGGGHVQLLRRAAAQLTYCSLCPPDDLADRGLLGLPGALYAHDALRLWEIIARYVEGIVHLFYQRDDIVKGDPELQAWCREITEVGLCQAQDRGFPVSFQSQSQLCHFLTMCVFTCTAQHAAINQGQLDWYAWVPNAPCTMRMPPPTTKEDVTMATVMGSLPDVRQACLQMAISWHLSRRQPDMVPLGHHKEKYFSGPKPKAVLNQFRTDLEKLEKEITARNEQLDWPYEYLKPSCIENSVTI
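Hydroperoxide product was detected by ferrous iron/xylenol orange as the 573 to 405 nm absorbance ratio. Arachidonic acid at 40 uM (final) was turned over for 30 min at room temperature by 150 nM human 12hLO, pH 7.0 Hepes buffer, after 15 min compound preincubation.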
S2 tox = viability counter-screen for ATXN expression inhibitors | S2 cells (HEK-293 line with an ATXN2-luciferase reporter) viability, CellTiter-Fluor protease fluorescence, 24 h | Potency, µM (highest dose often 56.7 µM), actives largely listed as cytotoxic | 0.49% of 400,000 active; note: nearly all actives have a fitted effect of over 40% in size
* marks the source's active call; other numbers are inactive results; i = inactive; ? = inconclusive; . = no result shown; ! = a repeat was not active; [ ] = dose if it differs, or a comment. Calls come from the whole dose curve; as a rule, active = well fitted curve in the direction sought with a large enough effect; inconclusive = small, poorly fitted or top-dose-only effect, or another doubt; inactive = no such curve, though single readings can be large; an effect the other way counts as inactive or inconclusive. Potency is the fitted concentration of half-maximal effect.

SMILES | ATXN2 expr inh | HepG2 tox | TGFb SMAD3 inh | ALOX12 inh | S2 tox
S=C(NCCc1ccccc1)N/N=C/c1cccc(Cl)c1Cl | 1.7% | -3.7% | ? | 50.1µM* | i
Cc1ccc(OCn2ccc(C(=O)NCc3ccn(C)n3)n2)c(C)c1 | . | . | . | -1.4% | .
Oc1c(N=Nc2ccccn2)ccc2ccccc12 | 7.94µM* | -43.6% | 6.31µM* | -7.7% | 10µM*
O=C1NC[C@H](CCCCN2C[C@H](Cc3ccc(O)cc3)N(CC3CCCCC3)C(=O)C2=O)N(CC2CCCCC2)C1=O | 3.9% | . | . | 44.7µM* | i
CC1=C/C(=C(\c2ccc(O)c(C)c2)c2ccccc2S(=O)(=O)O)C=CC1=O | 6.8% | 9.4% | 8.0% | 6.31µM* | i
O=C1NC[C@H](CC2CCCCC2)N(CCc2cccc3ccccc23)C1=O | 0.7% | . | . | -8.9% | i
O=C(NCCNC(=O)Nc1ccc(Cl)cc1)Nc1ccc(Cl)cc1 | 7.5% | 7.6% | -0.7% | 12.6µM* | ?
CC(NC(=O)c1ccc2c(c1)CCCC2)c1ccc(F)cc1F (configuration not stated) | . | . | . | 39.8µM* | .
COCc1cc(=O)[nH]c(SCCS(=O)(=O)c2ccc(C)cc2)n1 | -17.7% | 19.2% | 13.2% | 0.0% | i
CCOc1cc(/C=N/NC(N)=O)cc(Br)c1OCC(=O)Nc1ccccc1C | -13.2% | -18.7% | ? | 0.0% | ?
CCn1c2ccccc2c2cc(CNCc3ccc(OC)cc3OC)ccc21 | ? | 10µM* | ? | ? | .
CN(C)c1ccc(/C=C/c2cc[n+]([O-])c3ccccc23)cc1 | . | -5.0% | -11.6% | . | .
CCOc1cc(CNc2ccc(O)cc2)cc(Cl)c1OCc1ccccc1 | 31.6µM* | -95.0% | ? | 116.2% | 22.4µM*
O=C(NNC1=C(C(=O)C(F)(F)F)CCC1)c1ccc(Br)cc1 | ? | 10µM* | 15.8µM* | -14.4% | ?
CCc1nc2c(OCCC3CCCCC3)cccn2c1N(C)C(=O)c1ccc(C)cc1 | ? | 20µM* | ? | 44.7µM* | ?
CCCCCC(O)CCCC(=O)O (configuration not stated) | -1.8% | -0.3% | -1.5% | 3.3% | i
Cc1cc(C(=O)NC(C)CCc2ccccc2)c2cccc(C)c2n1 (configuration not stated) | . | . | . | 26.4% | .
CC1=NN(c2ccc(C(=O)OC(C)C)cc2)C(=O)/C1=C\C=C\c1ccco1 | -16.3% | -4.8% | -9.0% | ? | i
COc1ccc(C(=O)/C=C2/C(=O)Nc3ccccc32)c(OC)c1 | -13.1% | 10µM* | 12.6µM* | ? | i
CCOc1cc(C#N)c(NC(=O)c2ccc(F)cc2)cc1OCC | . | . | . | 11.2% | .
COc1ccc(NC(=S)NCCSc2ccc(C)cc2)c(OC)c1 | -2.6% | -30.6% | -10.7% | 35.5µM* | i
COC1(OC)C=CC(=O)C=C1NC(=O)c1ccccc1OC(C)=O | 17.8µM* | -4.4% | 11.2µM* | -0.4% | 14.1µM*
Cc1oc2cc(OCC(=O)Nc3ccccc3F)ccc2c(=O)c1Oc1ccccc1 | . | . | . | 5.8% | .
Cc1ccccc1CNC(=O)c1ccc(CN2C(=O)CCn3nccc32)cc1 | . | . | . | -7.3% | .
CCc1ccc(NC(=O)CSc2nc3c(=O)[nH]cnc3n2-c2ccc(C)cc2)cc1 | . | . | . | 17.0% | .
SMILES | ATXN2 expr inh | HepG2 tox | TGFb SMAD3 inh | ALOX12 inh | S2 tox
Cc1cccc(C)c1NC(=O)CCCSc1nnc(-c2ccc(Cl)cc2)n1-c1ccccc1 | -24.0% | -19.2% | ? | -12.5% | i
O=C(Nc1c(Cl)cc([N+](=O)[O-])cc1Cl)c1cc(Cl)ccc1O | . | -62.5% | 1.26µM* | . | .
O=c1[nH]c(Nc2ccccc2)nc2nccc(-c3ccco3)c12 | . | . | . | 35.5µM* | .
O=C(O)c1ccccc1NS(=O)(=O)c1ccc(N/N=C/c2c(-c3ccccc3)[nH]c3ccccc23)c([N+](=O)[O-])c1 | . | . | . | 12.6µM* | .
O=C(Nc1nc2cc3c(cc2s1)OCCCO3)c1cc(Br)ccc1Cl | . | . | . | -1.6% | .
N#Cc1cccc(NC(=O)N[C@H]2[C@H](O)[C@@H](Oc3ccccc3)[C@@H]3OC[C@H]2O3)c1 | . | . | . | -3.7%[176 µM] | .
O=C(CN(Cc1ccc2c(c1)OCO2)C1CCCC1)Nc1ccc2[nH]c(=O)[nH]c2c1 | . | . | . | -0.1% | .
O=C(O)C(Cc1c[nH]c2ccccc12)NS(=O)(=O)c1ccccc1 (configuration not stated) | -4.2% | 12.2% | -8.2% | 3.1% | i
CCCN1CCC(N2CCN(c3ccc([N+](=O)[O-])cc3)CC2)CC1 | . | -17.8% | 11.1% | 0.891µM* | i
CCOc1ccc(S(=O)(=O)N2CC(=O)Nc3ccccc32)cc1C#N | -24.2% | -0.6% | 15.9% | -13.5% | i
C=CS(=O)(=O)N(Cc1ccccc1Br)[C@H](CO)CC(C)C | ? | -46.9% | ? | ? | 31.6µM*
CCC(=O)Nc1ccc(C(=O)OCc2ccc(Cl)c(Cl)c2)cc1 | -5.5% | -12.2% | -0.4% | -2.0% | i
CC(C)C[C@@H](CO)N(Cc1ccccc1)S(=O)(=O)N(Cc1ccccc1)[C@H](CO)CC(C)C | ? | -114.8% | 11.2µM*! | . | ?
COc1ccc(NC2=Nc3ccccc3N3C2=Nc2c(c(C)nn2-c2ccc(C)cc2)C3c2cccnc2)cc1 (configuration not stated) | -11.2% | 6.7% | 12.1% | 2.2% | i
CC(NC(=O)CC1(C(=O)O)CCCCC1)c1ccc2c(c1)CCCC2 (configuration not stated) | . | . | . | -7.9% | .
CC(C)N1CCN(Cc2ccc(OCc3ccccc3)cc2)CC1CCO (configuration not stated) | . | 2µM* | -24.2% | 0.1% | i
CCC(C)Sc1ccc(-c2nc3ccccn3c2NCc2ccccc2)cc1OC (configuration not stated) | ? | -60.0% | 12.6µM* | . | ?
COC(=O)/C(=C\c1ccc([N+](=O)[O-])o1)NC(=O)c1ccccc1 | ? | 12.6µM* | 11.2µM* | ? | ?
O=C(NC(=S)Nc1ccc(N2CCOCC2)cc1)c1cccs1 | . | -9.2% | 10.3% | ? | i
COc1ccccc1N(C)C(=O)Cc1noc2ccccc12 | . | . | . | 3.8% | .
CCOc1ccc(-c2cn3c(n2)sc2cc(C(=O)NCCCN4CCCCCC4)ccc23)cc1 | ? | 11.2µM* | ? | ? | .
CCCCc1c(-c2ccccc2OC)ncn1Cc1ccc(Cl)cc1Cl | . | . | . | 31.6µM* | .
C=C1C(=O)[C@]23C[C@H]1CCC2[C@]1(C)CCC[C@@](C)(C(=O)O)C1C[C@@H]3O (some centres not stated) | 3.55µM* | -87.3% | 2.51µM* | -2.3% | 7.08µM*
COc1cc(/C=C2/SC(=S)NC2=O)ccc1OS(=O)(=O)c1ccc(C)cc1 | -15.5%[11.3 µM] | -16.1% | 15.8µM* | . | i
CCN(CC)C(=O)c1ccc(Nc2nnc(-c3ccc(C)c(S(=O)(=O)NC)c3)c3ccccc23)cc1 | -15.2% | -82.3% | 11.2µM* | -10.6% | i
SMILES | ATXN2 expr inh | HepG2 tox | TGFb SMAD3 inh | ALOX12 inh | S2 tox
O=C(/C(=C/c1ccc(Cl)cc1)c1nc2ccccc2o1)c1ccccc1 | . | . | . | -8.1% | .
CC(=O)Nc1ccc(NC(=O)CCc2nc3ccccc3c(=O)[nH]2)cc1 | 12.8% | 3.1% | 1.2% | ? | i
Cc1ccc2c3cc(-c4ccccc4)cn3ccn12 | . | . | . | 0.794µM* | .
Cc1ccc(C)c(-n2cc(CNCCCn3cccn3)c(-c3ccccc3)n2)c1 | ? | -49.7% | -28.3% | 0.0% | ?
CC1CCCCC1NC(=O)c1ccco1 (configuration not stated) | -1.4% | -5.5% | 26.1% | -11.9% | i
Cc1sc(NC(=O)c2ccccc2)c(C(c2ccc(Cl)cc2)N2CCN(CCO)CC2)c1C (configuration not stated) | ? | -107.7% | ? | ? | .

Compound activity (PubChem)
